Screening data from PubChem BioAssay.
IMPase Li inh = qHTS Assay for Identifying the Cell-Membrane Permeable IMPase Inhibitors: Potentiation with Lithium; CHO-M1 cells, IP1 TR-FRET (IP-One), carbachol + lithium; Potency, µM (titrated, usually from 59.4 µM), for inactives: at the highest dose activity, negative = IMPase inhibition, hits mostly inhibitors; 210,000 tested, 0.35% active; AID 1457, 2008;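 also: IP1 builds up when IMPase is blocked and the TR-FRET signal falls; plate controls were basal vehicle for no effect and high inhibitor control for full effect; nearly all actives have a fitted effect of over 50% in size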
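Readout is a homogeneous TR-FRET IP1 immunoassay (Ex 320, Em 665 and 620), where raised cytosolic IP1 lowers signal. Cells were CHO-M1 treated 30 min at 37C with test compounds plus a little lithium; AC50 values came from Hill-equation fitting.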
NPSR antagonist = qHTS Assay for Antagonists of the Neuropeptide S Receptor: cAMP Signal Transduction. Q6W5P4. CHO-NPSR cells, cAMP TR-FRET, antagonist mode. Potency, µM (highest dose often 38.3 µM), inactives show at the highest dose activity change, negative = inhibition, hits mostly inhibitors. 220,000 tested, 1% active; also: % is scaled to controls: 0 for no effect and ±100 for the full control effect; nearly all actives have a fitted effect of over 50% in size
Target sequence (Q6W5P4 whole entry, looked up): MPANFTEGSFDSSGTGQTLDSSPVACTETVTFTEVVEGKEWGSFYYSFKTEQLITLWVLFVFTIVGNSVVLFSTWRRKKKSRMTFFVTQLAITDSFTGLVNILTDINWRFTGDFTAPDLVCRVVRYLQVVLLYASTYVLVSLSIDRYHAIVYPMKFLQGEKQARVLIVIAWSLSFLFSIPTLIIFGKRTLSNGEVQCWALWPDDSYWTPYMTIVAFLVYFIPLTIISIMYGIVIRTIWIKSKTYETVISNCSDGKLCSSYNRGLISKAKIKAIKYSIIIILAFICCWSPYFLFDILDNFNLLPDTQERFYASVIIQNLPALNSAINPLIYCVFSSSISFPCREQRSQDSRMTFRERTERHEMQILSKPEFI
Sfp PPTase inh = qHTS Assay for Inhibitors of Bacillus subtilis Sfp phosphopantetheinyl transferase (PPTase); 4'-phosphopantetheinyl transferase ffp (Bacillus subtilis), Q9F4F7; Biochemical Sfp PPTase activity, qHTS; Potency, µM, for the others: largest response in the series, negative = inhibition, actives largely listed as inhibitors; 310,000 tested, 3.5% active; AID 1490, 2009;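 also: the enzyme is Sfp with the accession as filed and its product quenches rhodamine fluorescence; 0% = enzyme reaction without inhibitor and -100% = no enzyme wells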
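After 15 min at room temperature with compound, 15 nM Sfp received 5 uM rhodamine-CoA plus 12.5 uM BHQ-2-ybbR (50 mM Hepes pH 7.6, 10 mM MgCl2). Rate came from the fluorescence difference over 30 min, ex 525/em 598 nm.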
KDM4E inh = qHTS Assay for Inhibitors of Human Jumonji Domain Containing 2E (JMJD2E) | JMJD2E catalytic domain, FDH-coupled NADH fluorescence (FDH is formaldehyde dehydrogenase) | Potency, µM (series often up to 57.1 µM), for inactives: at the top dose activity change, negative = inhibition, actives largely listed as inhibitors | 230,000 tested, 1.6% active | AID 2147, 2009; active = well fitted inhibition curve with a large enough effect, not every such curve was filed as active; inconclusive = small, poorly fitted or top-dose-only effect, or another doubt; inactive = no such curve, though single readings can be large or run the other way;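 also: 0% = wells with enzyme and -100% = buffer wells without enzyme; nearly all actives have a fitted effect of over 50% in size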
Target sequence (B2RXH2 1-337 limits assumed): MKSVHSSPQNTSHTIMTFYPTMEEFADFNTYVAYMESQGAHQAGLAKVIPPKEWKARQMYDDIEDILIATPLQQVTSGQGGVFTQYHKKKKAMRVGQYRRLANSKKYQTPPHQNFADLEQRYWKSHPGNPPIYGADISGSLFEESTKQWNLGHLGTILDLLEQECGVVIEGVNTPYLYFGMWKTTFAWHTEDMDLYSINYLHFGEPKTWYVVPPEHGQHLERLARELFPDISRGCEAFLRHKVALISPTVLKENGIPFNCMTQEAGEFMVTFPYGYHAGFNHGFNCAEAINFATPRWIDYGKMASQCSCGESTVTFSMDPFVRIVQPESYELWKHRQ
Epigenetic derep = Quantitative High-Throughput Screen for Regulators of Epigenetic Control; murine LDR cells, GFP reporter derepression, 30 h; Potency, µM (highest dose often 53.9 µM), for inactives: at the top dose GFP activation, usual class: activators; 280,000 tested, 0.2% active; also: % of control where 0% means no effect; nearly all actives have a fitted effect of over 60% in size
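Derepression of a silenced CMV-GFP reporter in murine LDR cells is scored by enumerating GFP-positive cells with a laser-scanning microplate cytometer after 30 hours of treatment at 37 C.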
GCN5L2 inh = qHTS Assay for Inhibitors of GCN5L2; Histone acetyltransferase KAT2A (Homo sapiens), Q92830; Potency, µM (doses to about 58.9 µM), for the others: top-dose activity change, negative = inhibition, most hits filed as inhibitors; AID 504327, 2011; 390,000 tested, 0.21% active; GCN5L2 HAT assay, ThioGlo1 CoA-SH fluorescence; also: % is scaled to controls: 0 for no effect and ±100 for the full control effect
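Fluorescence readout, Ex340nm/Em540nm: ThioGlo1 (50uM final) reacts with free CoA thiol released as 20nM GCN5L2 acetylates H3(1-25) peptide (75uM) using acetyl-CoA (70uM). Compound and enzyme sat 15 min beforehand; 20 min room-temperature reaction.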
Numbers without * were called inactive; u = inconclusive; x = not tested or not shown; [ ] = dose if it differs, or a comment. Shown are actives, neighbours in structure and some others; about 3.6% of the full set was active somewhere. Unless noted, calls follow the shape of the dose curve; as a rule, active = well fitted curve in the direction sought with a large enough effect; inconclusive = small, poorly fitted or top-dose-only effect, or another doubt; inactive = no such curve, though single readings can be large; an effect the other way counts as inactive or inconclusive. Potency is read from the fitted curve at half-maximal effect.

SMILES	IMPase Li inh	NPSR antagonist	Sfp PPTase inh	KDM4E inh	Epigenetic derep	GCN5L2 inh
O=C(Nc1nc(-c2ccccc2)c(C(=O)c2ccccc2)s1)c1ccc(S(=O)(=O)N2CCCC2)cc1	-10%	6.3µM*	1%	-13%	0%	-3%
O=C(O)[C@H](C1NCCS1)N1Cc2ccccc2C1 (stereo partly specified)	-7%	x	x	x	x	x
COc1ccccc1CNc1cc(-c2ccoc2)ncn1	2%	x	28µM*	x	x	-13%
CCN1CCc2c(sc(NC(=S)NC(=O)c3ccc(Cl)cc3)c2C(N)=O)C1	x	u	16µM*	0%	2%	0%
O=c1c2c([N+](=O)[O-])cc([N+](=O)[O-])cc2nc2ccccn12	x	x	-9%	x	x	-10%
COc1cccc(/C=C2/SC(=O)N(C)C2=O)c1OCc1ccc(C(=O)O)cc1	2%	55%	-2%	-3%	0%	-3%
CC(C)CC(=O)Nc1ncc([N+](=O)[O-])s1	x	-3%	35µM*	-11%	4%	-2%
N#CC1=C2SCC(O)(c3ccccc3)N2C(=O)CC1c1ccccc1 (stereo unspecified)	3%[38.3 µM]	5%[7.67 µM]	56µM*	-4%	1%	-8%
Cc1ccc(N2CCN(C(=S)c3ccc(N(C)C)cc3)CC2)cc1	5%	-2%[46.1 µM]	20µM*	-6%	-2%	-5%
CC(C)=C[C@H]1[C@@H](C(=O)Oc2ccccc2C(C)C)C1(C)C	6%	x	x	x	x	x
COc1ccc(C(=O)CCN2CCN(c3ccc(OC)cc3)CC2)cc1	x	x	-3%	x	x	1%
C=CCN1C(=O)/C(=C/c2ccsc2)SC1=S	9%	29%	-3%	4%	2%	-10%
Oc1ccc(CN2CCCc3ccccc32)c2cccnc12	14%[38.3 µM]	1%[46.1 µM]	-4%	8.9µM*	u	-4%
CCN1CCN(CCNC(=O)c2ccc(/C=C3\Sc4ccccc4N(Cc4ccccc4F)C3=O)cc2)CC1	16%	9%	79µM*	u	6%	-2%
CC(=C\C(=O)O)/C(=C/c1ccco1)C(=O)O	x	38%	-5%	u	5%	2%
COC(C)(C)CCCC(C)C/C=C/C(C)=C/C(=O)O (stereo unspecified)	-4%	x	8%	3%	1%	-5%
NC(=O)[C@H]1CCCN1C(=O)[C@H](Cc1cnc[nH]1)NC(=O)[C@@H]1CCC(=O)N1	x	x	-14%	x	x	-13%
O=C(CC1CC2CCC1C2)Nc1nc(-c2ccccn2)cs1 (stereo unspecified)	6%	-36%	35µM*	-41%	4%	-6%
O=C(/C=C/c1ccc(O)c(O)c1)OCCc1ccccc1	20%	-20%[46.1 µM]	u	20µM*	0%	-19%
Cc1c(Cl)cccc1NC(=O)Cn1c(=O)n(Cc2ccco2)c(=O)c2oc3ccccc3c21	x	x	x	x	u	-5%
c1csc(CNc2ccnc(-c3ccoc3)n2)c1	20%	x	79µM*	x	x	-13%
CC1CCN(S(=O)(=O)c2ccc3c(c2)c(=O)c(C(=O)NCCc2ccccc2)cn3C)CC1	x	x	x	x	-2%	-2%
Cc1cccc(N2C(S)=C(C#N)C(=O)NC23CCCCC3)c1	3%	6%	79µM*	0%	3%	-6%
CC1=NN(c2ccccc2)C(=O)/C1=C\C=C1/N(C)c2ccccc2C1(C)C	4%	-33%	-18%	-2%	0%	-6%
Cc1ccc(CNC(=O)CN(C)S(=O)(=O)c2ccc(Br)s2)cc1	x	x	x	x	4%	-1%
SMILES	IMPase Li inh	NPSR antagonist	Sfp PPTase inh	KDM4E inh	Epigenetic derep	GCN5L2 inh
CCN(C(=O)c1cnc(N2CCN(c3ncccn3)CC2)c2ccccc12)c1cccc(Cl)c1	25%[38.3 µM]	u	40µM*	u	5%	-6%
CCN(C(=O)CSc1nnc(Cn2nnc3ccccc32)o1)c1nc(C)cs1	-2%	-7%[46.1 µM]	20µM*	-7%	2%	-3%
Clc1ccc2nc(NCc3ccccc3)c3nncn3c2c1	x	x	x	x	-4%	-5%
CO[C@H]1C[C@@H]2CC[C@@H](C)[C@@](O)(O2)C(=O)C(=O)N2CCCC[C@H]2C(=O)O[C@H]([C@H](C)C[C@@H]2CC[C@@H](OC(=O)C(C)(CO)CO)[C@H](OC)C2)CC(=O)[C@H](C)/C=C(\C)[C@@H](O)[C@@H](OC)C(=O)[C@H](C)C[C@H](C)/C=C/C=C/C=C/1C	x	x	0%	x	x	-1%
O=c1ccn([C@@H]2O[C@H](COP(=O)(O)O)[C@@H](O)[C@H]2O)c(=O)[nH]1	-4%	x	2%	x	0%	7%
O=C(Cc1c[nH]c2ccccc12)N/N=C/c1ccccc1O	x	2%	9%	25µM*	0%	2%
CCOC(=O)c1cnc2ccc(OC)cc2c1NCc1ccccc1	19%	-38%	-8%	u	0%	-8%
CN(C(=O)Cc1ccccc1OC(=O)c1ccccc1)c1ccccc1I	x	x	-15%	x	x	x
CC1(C(=O)N2CCN(C(=O)c3ccco3)CC2)CC1(Br)Br (stereo unspecified)	x	x	11%	x	x	6.3µM*
Cc1cc(O)c(/C=N/Nc2cccc(Cl)c2)c(=O)o1	31%[38.3 µM]	-14%[46.1 µM]	-15%	u	-1%	19%
Cc1c(N=C2C=C(Br)C(=O)C(Br)=C2)c(=O)n(-c2ccccc2)n1C	6%	-28%	40µM*	-16%	7%	-8%
CN1CCN(C(=S)NC(=O)c2ccco2)CC1	-1%	-2%	56µM*	21%	4%	0%
CS(=O)(=O)c1ccc(C(=O)OCC(=O)NC(=O)C2COc3ccccc3O2)cc1[N+](=O)[O-] (stereo unspecified)	x	x	x	x	x	-5%
COc1ccccc1N1C(=O)C2ON(c3ccccc3)C(c3ccc(N(C)C)cc3)C2C1=O (stereo unspecified)	3%	-11%[46.1 µM]	45µM*	-6%	1%	-6%
CCOc1ccc(-c2nonc2NC(=O)c2ccc(C)cc2)cc1OCC	x	x	x	x	2%	2%
CCCc1nc(N)sc1C(=O)OCC	7%[38.3 µM]	5%[46.1 µM]	-18%	3%	-1%	0.89µM*
CCOC(=O)c1sc(NS(=O)(=O)c2ccccc2)nc1C	7%[38.3 µM]	-14%[46.1 µM]	14%	-7%	-1%	-13%
COc1cccc(OCCOc2ccc(/C=C3/SC(=S)NC3=O)cc2)c1	x	x	50µM*	x	x	-3%
O=c1[nH]c2[nH]c(=S)[nH]c(=S)c2[nH]1	1%	x	x	x	x	x
